Data published in ChEMBL document CHEMBL3988442, “University of Dundee, Small-Polar-MMV Screening Library” (2021).
For some of these results: Entries with a potency or affinity are not part of this list.

Tests used:
Set-up in all cases: scale not given: direction of the effect not stated beside the values
[1] = target: Protein translocase subunit SecA (Escherichia coli (strain K12)) (UniProt P10408); test: Assay to Identify E. coli SecA ATPase Inhibitors; format: functional; settings: 30 µM
[2] = target: T1, Ubiquitin-activating enzyme e1, putative (Leishmania donovani (strain BPK282A1)) (UniProt E9BSI1); test: Leishmania donovani Ubiquitin Activating Enzyme (LdE1); format: functional; settings: 30 µM
T1 sequence (whole entry): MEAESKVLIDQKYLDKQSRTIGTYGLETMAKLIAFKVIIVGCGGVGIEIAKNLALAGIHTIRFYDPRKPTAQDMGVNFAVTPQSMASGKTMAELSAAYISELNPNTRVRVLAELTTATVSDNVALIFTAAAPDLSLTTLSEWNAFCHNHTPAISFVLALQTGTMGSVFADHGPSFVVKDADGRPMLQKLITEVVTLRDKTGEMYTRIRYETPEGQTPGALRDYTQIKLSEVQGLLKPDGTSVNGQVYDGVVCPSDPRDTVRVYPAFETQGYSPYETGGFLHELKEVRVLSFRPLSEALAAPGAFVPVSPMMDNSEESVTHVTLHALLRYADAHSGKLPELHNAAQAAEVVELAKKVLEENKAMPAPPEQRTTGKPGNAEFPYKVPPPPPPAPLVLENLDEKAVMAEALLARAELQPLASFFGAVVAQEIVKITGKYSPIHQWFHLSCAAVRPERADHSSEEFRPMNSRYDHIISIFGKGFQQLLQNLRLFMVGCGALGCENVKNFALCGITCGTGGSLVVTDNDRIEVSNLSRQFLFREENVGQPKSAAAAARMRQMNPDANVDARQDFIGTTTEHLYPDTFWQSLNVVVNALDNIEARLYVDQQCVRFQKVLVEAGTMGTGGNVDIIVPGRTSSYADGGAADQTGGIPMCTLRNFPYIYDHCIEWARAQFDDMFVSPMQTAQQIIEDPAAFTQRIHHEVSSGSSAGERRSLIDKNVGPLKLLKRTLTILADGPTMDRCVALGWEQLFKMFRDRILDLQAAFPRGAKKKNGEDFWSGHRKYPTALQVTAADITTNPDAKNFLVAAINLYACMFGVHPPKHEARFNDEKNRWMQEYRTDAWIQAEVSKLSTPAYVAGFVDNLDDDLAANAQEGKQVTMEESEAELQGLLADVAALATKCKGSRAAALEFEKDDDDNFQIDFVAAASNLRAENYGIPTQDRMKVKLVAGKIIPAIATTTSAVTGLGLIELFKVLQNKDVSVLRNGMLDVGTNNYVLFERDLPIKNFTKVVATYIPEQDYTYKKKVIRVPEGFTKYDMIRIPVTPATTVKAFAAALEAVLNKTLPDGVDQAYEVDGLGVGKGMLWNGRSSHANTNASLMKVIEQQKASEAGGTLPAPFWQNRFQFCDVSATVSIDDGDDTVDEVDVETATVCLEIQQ

[3] = target: Sialic acid-binding Ig-like lectin 9 (Homo sapiens) (UniProt Q9Y336); test: Hs-Siglec9 ALPHAscreen SOP 20170721; settings: 10 µM
[4] = test system: Trypanosoma cruzi; test: Trypanosoma cruzi phosphomannomutase and mannose-1-phosphate guanylyltransferase assay; format: functional; settings: 10 µM
[5] = target: T2, Arginase-2, mitochondrial (Homo sapiens) (UniProt P78540); test: in vitro enzyme assay to detect the production of urea directly proportional to the activity of Arginase II; format: functional; settings: 33.3 µM; further: in the data most compounds retested in dose-response had high values
T2 sequence (whole entry): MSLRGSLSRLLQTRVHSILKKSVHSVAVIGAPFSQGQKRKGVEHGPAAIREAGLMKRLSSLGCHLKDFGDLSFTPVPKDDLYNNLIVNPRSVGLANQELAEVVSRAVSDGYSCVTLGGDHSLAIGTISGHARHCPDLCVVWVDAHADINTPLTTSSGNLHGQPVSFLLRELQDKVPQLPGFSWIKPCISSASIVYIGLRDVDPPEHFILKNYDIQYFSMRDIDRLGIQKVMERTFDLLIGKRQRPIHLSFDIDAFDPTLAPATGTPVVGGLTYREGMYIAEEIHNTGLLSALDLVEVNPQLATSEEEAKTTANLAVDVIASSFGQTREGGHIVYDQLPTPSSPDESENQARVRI

[6] = target: T3, Proteasome subunit beta (Trypanosoma cruzi) (UniProt O96673); test: Trypanosoma cruzi proteasome chymotrypsin-like activity (TcProtChymo) assay.; further: in the data most compounds retested in dose-response had high values; format: functional; settings: 9.37 µM
T3 sequence (whole entry): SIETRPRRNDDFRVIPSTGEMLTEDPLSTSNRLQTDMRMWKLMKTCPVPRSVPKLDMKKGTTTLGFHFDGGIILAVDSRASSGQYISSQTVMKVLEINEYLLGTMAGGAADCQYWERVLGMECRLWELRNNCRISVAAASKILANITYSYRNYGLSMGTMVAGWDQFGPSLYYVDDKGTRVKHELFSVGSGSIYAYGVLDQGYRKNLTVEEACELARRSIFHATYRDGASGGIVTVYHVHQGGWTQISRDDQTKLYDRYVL

[7] = organism: Homo sapiens; test: To identify inhibition of the IFN signalling (Jak-Stat) pathway via expression of an eGFP reporter gene under the control of an IFN-stimulated response element (ISRE) containing MxA promoter.; format: functional; settings: 30 µM
[8] = target: T4, Tyrosyl-tRNA synthetase, putative (Trypanosoma cruzi (strain CL Brener)) (UniProt Q4DSP6); test: Trypanosoma cruzi tyrosyl tRNA synthetase (TcYRS) _High Tyrosine SOP; format: functional; settings: 30 µM; further: in the data most compounds retested in dose-response had high values
T4 sequence (whole entry): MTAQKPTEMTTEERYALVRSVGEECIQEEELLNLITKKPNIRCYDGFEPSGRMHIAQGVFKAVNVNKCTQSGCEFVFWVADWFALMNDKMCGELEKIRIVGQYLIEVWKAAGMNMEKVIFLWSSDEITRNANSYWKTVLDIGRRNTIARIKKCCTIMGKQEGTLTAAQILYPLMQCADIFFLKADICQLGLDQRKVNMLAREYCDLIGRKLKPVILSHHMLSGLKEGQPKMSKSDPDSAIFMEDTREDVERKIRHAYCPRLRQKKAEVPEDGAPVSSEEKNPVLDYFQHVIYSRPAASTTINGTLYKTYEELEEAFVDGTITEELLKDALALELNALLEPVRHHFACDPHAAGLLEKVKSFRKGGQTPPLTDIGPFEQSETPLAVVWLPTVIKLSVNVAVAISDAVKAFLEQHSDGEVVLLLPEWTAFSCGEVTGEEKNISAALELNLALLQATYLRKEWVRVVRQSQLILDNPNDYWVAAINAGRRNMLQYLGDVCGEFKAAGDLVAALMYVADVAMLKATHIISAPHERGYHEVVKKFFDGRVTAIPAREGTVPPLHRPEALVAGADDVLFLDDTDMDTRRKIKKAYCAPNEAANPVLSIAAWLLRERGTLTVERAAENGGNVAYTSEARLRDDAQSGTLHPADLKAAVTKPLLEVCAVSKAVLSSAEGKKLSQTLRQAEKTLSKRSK

[9] = target: T4, Tyrosyl-tRNA synthetase, putative (Trypanosoma cruzi (strain CL Brener)); test: Trypanosoma cruzi tyrosyl tRNA synthetase (TcYRS) SOP; format: functional; settings: 30 µM
[10] = target: Chromo domain-containing protein 1 (Saccharomyces cerevisiae (strain ATCC 204508 / S288c) (Baker's yeast)) (UniProt P32657); test: ScCHD-1 Enzyme Inhibition Assay; format: functional; settings: 30 µM; further: in the data most compounds retested in dose-response had high values
Chromo domain-containing protein 1 (Saccharomyces cerevisiae (strain ATCC 204508 / S288c) (Baker's yeast)), sequence (P32657 whole entry, the tested form may be a part): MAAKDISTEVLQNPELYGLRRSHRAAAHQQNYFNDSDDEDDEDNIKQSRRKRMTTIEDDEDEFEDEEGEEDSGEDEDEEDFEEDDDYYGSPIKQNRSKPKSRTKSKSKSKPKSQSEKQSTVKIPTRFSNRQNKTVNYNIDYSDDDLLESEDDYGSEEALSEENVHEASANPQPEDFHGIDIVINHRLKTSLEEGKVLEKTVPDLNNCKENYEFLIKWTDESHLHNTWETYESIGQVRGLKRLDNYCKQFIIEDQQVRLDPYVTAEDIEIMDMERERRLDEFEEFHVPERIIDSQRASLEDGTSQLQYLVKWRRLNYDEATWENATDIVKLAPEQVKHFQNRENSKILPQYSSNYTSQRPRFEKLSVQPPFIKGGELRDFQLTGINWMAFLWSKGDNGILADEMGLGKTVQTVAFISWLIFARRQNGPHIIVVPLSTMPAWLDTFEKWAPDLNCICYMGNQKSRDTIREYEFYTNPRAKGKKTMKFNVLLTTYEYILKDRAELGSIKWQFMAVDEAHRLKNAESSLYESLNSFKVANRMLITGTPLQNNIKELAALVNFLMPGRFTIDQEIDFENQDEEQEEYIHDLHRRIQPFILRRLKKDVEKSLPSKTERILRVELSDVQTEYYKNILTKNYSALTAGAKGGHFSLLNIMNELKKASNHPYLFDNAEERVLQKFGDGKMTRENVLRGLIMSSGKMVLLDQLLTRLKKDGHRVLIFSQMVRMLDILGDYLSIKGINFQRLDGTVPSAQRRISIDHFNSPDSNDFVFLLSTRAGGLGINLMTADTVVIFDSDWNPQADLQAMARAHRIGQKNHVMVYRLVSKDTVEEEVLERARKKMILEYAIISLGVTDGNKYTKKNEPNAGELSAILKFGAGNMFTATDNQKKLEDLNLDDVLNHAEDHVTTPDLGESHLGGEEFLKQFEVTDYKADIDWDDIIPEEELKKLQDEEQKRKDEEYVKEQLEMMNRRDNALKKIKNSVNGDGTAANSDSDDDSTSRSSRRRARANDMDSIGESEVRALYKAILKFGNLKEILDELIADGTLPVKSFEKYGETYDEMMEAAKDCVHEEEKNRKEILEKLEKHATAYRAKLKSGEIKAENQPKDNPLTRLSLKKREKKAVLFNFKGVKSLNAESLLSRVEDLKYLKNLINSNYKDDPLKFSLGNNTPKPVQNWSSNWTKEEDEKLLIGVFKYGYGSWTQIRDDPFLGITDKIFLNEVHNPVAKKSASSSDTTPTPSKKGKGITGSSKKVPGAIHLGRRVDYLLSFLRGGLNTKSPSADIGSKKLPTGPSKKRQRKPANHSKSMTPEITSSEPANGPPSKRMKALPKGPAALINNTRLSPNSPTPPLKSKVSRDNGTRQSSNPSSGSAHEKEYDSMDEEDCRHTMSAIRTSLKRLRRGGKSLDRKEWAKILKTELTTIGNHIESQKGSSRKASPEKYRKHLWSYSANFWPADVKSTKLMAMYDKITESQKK

Protein translocase subunit SecA (Escherichia coli (strain K12)), sequence (P10408 whole entry): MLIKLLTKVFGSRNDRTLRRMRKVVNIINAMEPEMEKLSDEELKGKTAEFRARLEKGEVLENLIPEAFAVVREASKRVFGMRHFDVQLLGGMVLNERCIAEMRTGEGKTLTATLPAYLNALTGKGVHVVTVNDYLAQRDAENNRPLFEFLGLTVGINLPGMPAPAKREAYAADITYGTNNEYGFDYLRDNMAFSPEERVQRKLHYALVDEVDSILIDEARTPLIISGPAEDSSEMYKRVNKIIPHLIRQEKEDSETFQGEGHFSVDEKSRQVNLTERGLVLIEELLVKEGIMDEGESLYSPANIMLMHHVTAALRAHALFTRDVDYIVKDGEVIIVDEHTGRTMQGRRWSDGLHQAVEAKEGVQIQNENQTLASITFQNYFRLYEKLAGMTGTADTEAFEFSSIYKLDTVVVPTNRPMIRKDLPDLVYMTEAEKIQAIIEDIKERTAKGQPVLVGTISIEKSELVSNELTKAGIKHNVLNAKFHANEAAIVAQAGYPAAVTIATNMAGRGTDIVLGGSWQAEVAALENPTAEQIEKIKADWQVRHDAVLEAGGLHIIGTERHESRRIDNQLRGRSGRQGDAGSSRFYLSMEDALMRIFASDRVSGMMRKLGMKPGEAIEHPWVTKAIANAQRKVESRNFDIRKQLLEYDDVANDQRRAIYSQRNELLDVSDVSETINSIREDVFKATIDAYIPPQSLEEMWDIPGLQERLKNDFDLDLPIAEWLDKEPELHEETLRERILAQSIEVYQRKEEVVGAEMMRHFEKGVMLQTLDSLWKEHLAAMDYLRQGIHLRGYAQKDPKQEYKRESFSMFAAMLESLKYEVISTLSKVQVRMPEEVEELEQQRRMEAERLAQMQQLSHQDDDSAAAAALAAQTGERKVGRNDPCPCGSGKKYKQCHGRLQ
Sialic acid-binding Ig-like lectin 9 (Homo sapiens), sequence (Q9Y336 whole entry): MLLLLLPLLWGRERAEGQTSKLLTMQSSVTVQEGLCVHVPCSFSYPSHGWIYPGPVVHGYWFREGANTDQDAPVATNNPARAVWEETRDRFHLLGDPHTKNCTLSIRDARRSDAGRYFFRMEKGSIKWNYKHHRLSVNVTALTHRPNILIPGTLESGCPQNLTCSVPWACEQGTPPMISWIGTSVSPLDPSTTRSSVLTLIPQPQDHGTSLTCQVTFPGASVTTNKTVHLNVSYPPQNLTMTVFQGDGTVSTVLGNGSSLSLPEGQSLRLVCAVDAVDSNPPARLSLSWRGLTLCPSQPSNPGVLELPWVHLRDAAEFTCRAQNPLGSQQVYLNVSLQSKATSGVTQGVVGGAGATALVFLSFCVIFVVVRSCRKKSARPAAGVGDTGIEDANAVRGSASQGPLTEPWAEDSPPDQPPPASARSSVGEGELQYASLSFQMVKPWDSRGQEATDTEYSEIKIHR

SMILES | Percent Effect [1] | Percent Effect [2] | Percent Effect [3] | Percent Effect [4] | Percent Effect [5] | Percent Effect [6] | Percent Effect [7] | Percent Effect [8] | Percent Effect [9] | Percent Effect [10]
CC(C)c1cc(CNC(=O)N2CCC(Cc3cnn(C)c3)C2)on1 (stereo not given) | -5.49% | 10.3% | -6.83% | 5.92% | -1.23% | 4.69% | 4.85% | 1.44% | 8.43% | -5.54%
CC(=O)N(Cc1ncc(C)o1)C1CCN(CCCc2cnn(C)c2)C1 (stereo not given) | -1.84% | 18.7% | -5.35% | 1.41% | -3.99% | 26.2% | 2.97% | 4.74% | 12.8% | -12.6%
O=S(=O)(CCCN1CCCC1Cn1cncn1)c1ccccc1 (stereo not given) | 1.87% | 26% | -0.0999% | 1.49% | -4.71% | 17.4% | 2.97% | 9.8% | 21.2% | -10.1%
O=C(Nc1nccs1)NC1CCN(Cc2ccccc2)C1 (stereo not given) | 0.43% | 15.4% | -11.5% | 7.04% | 4.51% | 9.13% | -11.6% | 6.22% | 22.9% | 1.47%
CC(C)NC(=O)N1C[C@H]2C[C@H](C(=O)NCc3ccccc3)[C@@H](C1)O2 | -5.17% | -103% | -0.747% | -5.16% | -5.67% | 8.74% | 8.32% | 3.68% | 7.69% | 3.3%
Cc1ccc(OC2(C(=O)O)CCN(C(=O)c3ccc(F)cc3)CC2)cn1 | -6.12% | -2.7% | 27.8% | 9.41% | -1.05% | 1.88% | -18.1% | 2.66% | 7.32% | -1.29%
O=C(c1ccc(F)cc1F)N1CC[C@H](O)[C@@H](N2CCOCC2)CC1 | -1.33% | 6.67% | 3.3% | -1.58% | 3.98% | 3.94% | 12.8% | 2.12% | 7.5% | -18.1%
Cn1cnc2c1CCN(Cc1csc(-c3ccsc3)n1)C2 | -0.725% | 0% | -11.7% | -1.41% | 3.69% | 13.2% | 27.3% | 11% | 13.2% | 25%
Cc1cccnc1CN(C)CC1(O)CCCN(CC2CCCCC2)C1=O (stereo not given) | -5.13% | -2.7% | 19.5% | 6.69% | 5.94% | 9.76% | 23% | 13.3% | 17.1% | -2.65%
Cc1ccc(CC(=O)N2CCc3nnc(N(C)C)cc3C2)cn1 | 0.88% | 20.5% | -4.67% | -0.469% | 2.05% | 13.6% | 16.2% | 6.22% | 10.8% | -4.95%
O=C1NCC2(CCCN(Cc3ccc(Cl)s3)C2)Oc2ccccc21 (stereo not given) | -1.75% | 20% | 4.75% | 1.18% | -1.33% | 10.3% | 12.7% | 4.23% | 20% | -28.8%
O=C(c1ccccn1)N1CCN(c2ccc(-c3cccnc3)nn2)CC1 | -3.31% | 11.7% | 4.87% | 1.31% | 4.11% | 21.7% | 1.87% | 0.966% | 10% | -7.95%
CCc1noc(C(C)N2CCN(Cc3nnc(C4CC4)o3)CC2)n1 (stereo not given) | -3.4% | 2.67% | -2.35% | 0.402% | -1.77% | -3.31% | -5.04% | 0.526% | 0% | -5.5%
NC(=O)C1CCN(C(=O)c2cccc(OCc3cscn3)c2)CC1 | -1.56% | 10.3% | -4.08% | -3.1% | 5.33% | 5.89% | 26.4% | 2.39% | 10.8% | -2.13%
O=C(NCC1CCOC1)c1ccc(OCC(F)(F)F)nc1 (stereo not given) | -1.32% | 12.8% | 9.89% | -4.98% | 2.46% | 6.91% | 25.9% | 3.35% | 10.8% | -2.44%
O=C(c1ccncc1)N1CCCC2(COCCN(c3ccccc3)C2)C1 (stereo not given) | -5.29% | -1.3% | -2.94% | -6.72% | -5.26% | 20% | 0.424% | 6.84% | 7.69% | -1.75%
CC(C)(O)CN1CCN(C(=O)c2cc(Cl)cc3cccnc23)CC1 | -3.15% | -5.13% | 5.39% | 2.54% | 6.15% | 9.13% | -3.27% | 2.39% | 1.21% | -5.6%
Cc1noc(C2CCN(Cc3cc(=O)n(C)c(=O)n3C)CC2)n1 | -4.76% | 16% | 3.89% | 0.602% | 0% | 13.2% | 15.2% | 3.68% | 12.8% | -9.16%
c1cncc(N2CCOCC3(CCCN(c4nncs4)C3)C2)c1 (stereo not given) | -4.46% | -3.9% | -2.68% | -1.27% | -2.02% | 7.33% | 2.84% | 2.63% | 7.69% | 3.64%
